Screening data (PubChem BioAssay)
AID inh = blocks human AID cytidine deaminase activity. Potency, µM (series often up to 115 µM), usual class: inhibitors. AID 1347428. AID deamination FRET fluorescence, UDG-coupled, 4 h. 91,000 tested, 0.32% active. Q9GZX7; further: nearly all actives have a fitted effect of over 25% in size
Target sequence (Q9GZX7 whole entry, looked up): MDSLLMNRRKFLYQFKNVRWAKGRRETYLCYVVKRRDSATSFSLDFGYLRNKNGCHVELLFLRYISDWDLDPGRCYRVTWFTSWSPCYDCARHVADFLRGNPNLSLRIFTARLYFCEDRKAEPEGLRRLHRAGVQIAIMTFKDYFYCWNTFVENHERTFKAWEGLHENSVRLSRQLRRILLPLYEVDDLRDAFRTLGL
UDG counter = UDG inhibition counter-screen; FRET deamination/UDG coupled assay, UDG read, 4 h; Potency, µM (highest dose often 115 µM), without a hit: at the highest dose activity change, negative = inhibition, usual class: inhibitors; 91,000 tested, 0.14% active; AID 1347430; further: nearly all actives have a fitted effect of over 65% in size
The depositor's hits bear a star; i = inactive; u = inconclusive; [ ] = another dose, or the depositor's remark. This is a sample that favours compounds with a hit; in the whole collection about 0.47% have one here. The call rests on the fitted dose curve; in most records, active means well fitted curve in the direction sought with a large enough effect; inconclusive means small, poorly fitted or top-dose-only effect, or another doubt; inactive means no such curve, though single readings can be large; an effect the other way counts as inactive or inconclusive. On the % scale 0 is the no-effect control and ±100 the full control effect; potency means the concentration at half of the fitted maximal effect.

SMILES | AID inh | UDG counter
COc1ccc(OC)c(NC(=O)N2CC3CCCN3c3ccccc32)c1 (stereo unspecified) | 20µM* | u
COc1ccc(CNC(=O)CCC(=O)N2CC3CCCN3c3ccccc32)c(OC)c1 (stereo unspecified) | i | -5.0%
Clc1ccc(N=Cc2ccc3ccccc3c2)cc1Cl | i | 5.1%
C(=C\c1ccccc1)/CN(C/C=C/c1ccccc1)CCN1CCOCC1 | i | -12.1%
CCc1ccc(CN(Cc2ccco2)C(=O)c2ccc(OC)cc2)cc1 | 39.8µM* | -9.4%[57.5 µM]
CCCCCOc1ccccc1CN1C(=O)C(=O)c2cc(C)ccc21 | 28.2µM* | -19.8%
COc1ccc(S(=O)(=O)N2CCn3cccc3C2c2ccc(C)cc2)cc1C (stereo unspecified) | i | 79.4µM*
CCOc1ccccc1CN1CCCCCC1c1sccc1C (stereo unspecified) | i | -2.4%
CC1CCCc2sc(N)c(C#N)c21 (stereo unspecified) | i | -17.2%
COc1cc(OC)cc(C(=O)Nc2ccc3nc(N4CCC(C)CC4)cc(C)c3c2)c1 | 39.8µM* | u
CCCCOc1ccc(CN2C(=O)C(=O)c3cc(C)ccc32)cc1OC | u | 37.7%
Cn1nc(CC(=O)Nc2ccc(S(=O)(=O)N3CCCCCC3)cc2)c2ccccc2c1=O | i | -3.5%
O=CC1=Cc2c(ccc3ccccc23)OC1 | i | 2.8%
COc1ccc(-n2c(=O)c3c4c(sc3n(Cc3ccc(C(C)(C)C)cc3)c2=O)CCC4)c(OC)c1 | 35.5µM* | u
Cc1cccc(Cn2c(=O)n3nc(-c4ccccc4)nc3c3ccccc32)c1 | 79.4µM* | -20.4%
O=C(C1=C(O)C(=O)N(CCc2ccccc2)C1c1ccncc1)c1ccco1 (stereo unspecified) | i | 3.2%
O=C1c2ccccc2C(=O)C1(c1ccccc1)N1CCN(c2cccc(C(F)(F)F)c2)CC1 | 25.1µM* | -14.1%
FC(F)(F)c1cccc(-n2nnnc2C2(N3CCOCC3)CCCC2)c1 | i | 89.1µM*
NO | 39.8µM* | 28.2µM*
CCOC(=O)COc1ccc(/C=N/NC(=O)C(O)(c2ccccc2)c2ccccc2)cc1 | i | -9.3%
COc1ccc(-c2c3c(=O)n(C)c(=O)n(C)c3cn2-c2cccc(C)c2)cc1 | i | 1.2%
COc1ccccc1/C=C/C=C(/C#N)c1nc2ccccc2[nH]1 | i | -8.0%
O=C1c2ccccc2C(=O)C1(c1ccccc1)N1CCN(c2cccc(Cl)c2)CC1 | i | -7.6%
O=c1n(Cc2cccc(F)c2)c2ccccc2c2nc(-c3ccccc3)nn12 | i | 3.1%[57.5 µM]
CCOc1ccc(C2C=C(c3ccc(OC)cc3)Nc3ncnn32)cc1 (stereo unspecified) | i | 8.9%
SMILES | AID inh | UDG counter
Cc1noc2ncnc(Nc3ccc(F)cc3)c12 | i | -12.7%
O=C(Cc1n[nH]c(=O)c2ccccc12)Nc1ccc(S(=O)(=O)N2CCCC2)cc1 | 39.8µM* | -18.9%
COc1ccc(C(=O)N(Cc2ccco2)Cc2ccc(C)o2)cc1 | i | 12.5%[57.5 µM]
Cc1oc(-c2ccccc2Cl)nc1CS(=O)(=O)CC(=O)NC(C)c1ccccc1 (stereo unspecified) | u | -14.7%
Cc1nc2nc(N(Cc3ccccc3)C(=O)c3ccco3)[nH]n2c(=O)c1Cc1ccccc1Cl | u | -0.4%
COc1ccc(S(=O)(=O)N2CCn3cccc3C2c2cccs2)cc1C (stereo unspecified) | i | 11.1%
O=C(O)c1ccc(Nc2nc(-c3ccc(Cl)cc3)cs2)cc1O | 79.4µM* | 25.8%
CCN(CC)S(=O)(=O)c1cccc(NC(=S)Nc2ccc(C)c(C)c2)c1 | i | -9.7%
COc1cc(C2CC(=O)N3CN(c4ccc(C)c(Cl)c4)CSC3=C2C#N)ccc1O (stereo unspecified) | i | -2.0%
O=C(/C=C/c1cccc2c1OCCCO2)c1cccnc1 | i | 0.0%
Oc1ccc(N=Cc2ccc3ccccc3c2)cc1 | 14.1µM* | u
CC1CCN(c2nc(SCCO)c(C#N)c3c2CCCC3)CC1 | i | -5.8%
Cc1ccc(S(=O)(=O)Cc2nc(-c3ccc(C(=O)NCCN4CCCCCC4)cc3)oc2C)cc1 | u | 8.6%
O=C(CCC(=O)OCC(=O)c1ccc([N+](=O)[O-])cc1)Nc1cc(C(F)(F)F)ccc1Cl | i | -23.8%
COc1ccccc1C(=O)Nc1ccc2nc(N3CCC(C)CC3)cc(C)c2c1 | u | -17.6%
Cc1ccc2[nH]c3c(c2c1)CCCC3 | i | -10.9%
CCOc1cccc(/C=C(/C#N)C(=O)c2ccccc2OC)c1 | i | -6.0%
O=C(O)c1cc(Nc2nc(-c3ccccc3)cs2)ccc1O | u | 10.6%
Cc1cccc(-n2nnnc2C2(N3CCCC3)CCCC2)c1 | i | -0.4%
CC(C)c1ccc(Nc2ncnc3onc(-c4ccc(F)cc4)c23)cc1 | u | 89.1µM*
Cc1nc2c(C(=O)NCc3ccccc3)c[nH]n2c(=O)c1Cc1ccccc1Cl | 89.1µM* | -3.8%
COc1ccc(-n2c(=O)c3c4c(sc3n(Cc3ccccc3C)c2=O)CCCC4)c(OC)c1 | u | -18.9%
